Source: PubChem (several laboratories)
In the library only some 2.5% were active in any assay of this set; here they are far more common.
TROY NFkB inh – inhibitors of TROY-driven NF-kB signaling, primary screen, Q293 LMP1-TROYcd cells, NF-kB luciferase, uHTS | Q293 LMP1-TROYcd NF-kB luciferase reporter, 4 h | inhibition, % at 10 µM | hit rate 0.98% among 360,000 | AID 1347056, 2019;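 active means compounds whose plate-normalised and pattern-corrected inhibition of the luciferase reporter signal at the single screening dose is 50% or more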
EWS-Fli inh – EWS/Fli-driven NR0B1 reporter inhibitors, primary screen, A673 cells, NR0B1 luciferase, luminescence, MLPCN library | inhibition, % at 12.6 µM | viability-normalised | hit rate 0.67% among 350,000;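 active means mean inhibition of at least 50% after viability correction, with every replicate also passing that limit; inconclusive means mean reaches 50% but only one of two replicates passes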;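 further: firefly luciferase signal divided by Alamar Blue viability fluorescence both relative to DMSO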
LMP1 NFkB inh – EBV LMP1-driven NF-kappaB luciferase reporter inhibitors, primary screen, cell-based, luminescence, single point; LMP1-induced NF-kappaB luciferase reporter cells; inhibition, % at 12.5 µM; hit rate 0.69% among 350,000; AID 504558, 2011; in the data active means inhibition above about 41%; inconclusive means no clear call, values can overlap the other calls;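 further: 0% = neutral control wells and 100% = reference inhibitor control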
LGR2 antag – inhibitors of bursicon-induced LGR2 CRE-luciferase signal, primary screen, cell-based, HEK293, CRE-luciferase reporter, bursicon stimulation; Drosophila bursicon receptor LGR2 (rickets); bursicon-stimulated, 4 h; inhibition, % at 9.99 µM; hit rate 0.35% among 380,000;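 active means drop in luminescence signal, shown as inhibition above about 50% in the replicate tests, limit read from the data, passing the limit was not always enough; inconclusive means probably only some replicates passing the limit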;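 further: agonist challenge used bursicon conditioned medium at about half maximal strength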
TWEAK-Fn14 inh – inhibitors of TWEAK-Fn14 signaling, primary screen, luciferase reporter cells, uHTS | AID 1159606, 2016 | inhibition, % at 10 µM | TWEAK-stimulated Fn14 reporter cells, luciferase luminescence, 8 h | hit rate 2% among 360,000; in the data active means inhibition above about 50%
DNA binder FP – DNA binders by acridine orange displacement, dose response, counter-screen for EWS/Fli inhibitor project, biochemical, fluorescence polarization, cherry-pick; AC35, µM (doses to about 68 µM), for the others: at the highest dose activity change, negative = DNA binding; AID 720586, 2013; salmon sperm DNA acridine orange fluorescence polarization; shares compounds with EWS-Fli inh; hit rate 2% among 640;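 active means fitted curve reaches a 35% signal fall AC35 below twice the sample's top valid tested dose, actives reach about 48 µM in these data; inactive means the rest, including activity in the rising direction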;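 further: lower polarization ratio signals compound binding to DNA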
* hit, by the source's call; ? = inconclusive; / = no result given; ! = a repeat was not active.

SMILES	TROY NFkB inh	EWS-Fli inh	LMP1 NFkB inh	LGR2 antag	TWEAK-Fn14 inh	DNA binder FP
C[C@@H]1CCCCO[C@H](CN(C)S(=O)(=O)c2cn(C)cn2)[C@@H](C)CN([C@@H](C)CO)C(=O)c2cc(NC(=O)Cc3ccccc3)ccc2O1	/	-1	/	-1	/	/
CCc1ccc(S(=O)(=O)c2ccc(-n3nc(C)cc3N)cc2)cc1	0	53*	3	22	0	-3%
C(=C\c1ccc(C2[C@H]3CNC[C@@H]2N3Cc2ccccn2)cc1)/c1ccccc1 (stereo not given in full)	/	59*!	/	-8	/	-10%
COC(=O)C[C@H]1CC[C@@H](NC(=O)Nc2ccc(C(F)(F)F)cc2)[C@H](CO)O1	/	69*	/	1	/	-17%
CCN(CC)CCCNc1nc(CN2CCOCC2)nc2sc3c(c12)CCC3	-9	3	3	/	6	/
C[C@@H]1CN([C@H](C)CO)S(=O)(=O)c2ccc(-c3ccncc3)cc2O[C@H]1CN(C)C(=O)CC1CC1	/	-15	/	2	/	/
Cc1c(CCOC(=O)CC23CC4CC(CC(C)(C4)C2)C3)sc[n+]1CC(=O)c1ccccc1	21	76*	6	0	16	-4%
C[C@@H]1CN([C@H](C)CO)C(=O)c2cc(C#CCc3ccccc3)cnc2O[C@@H]1CN(C)Cc1cccc(F)c1	/	56*	/	14	/	-7%
CCc1ccc2oc(C(=O)N3CCN(c4ccccc4OC)CC3)cc(=O)c2c1	1	56*	-2	-4	-12	-4%
CCc1nc(N2CCN(C(=O)c3ccccc3)CC2)c2c3c(sc2n1)CCCC3	32	8	7	29	28	/
CC(=O)c1ccc(N(C(=O)Cn2nnc3ccccc32)C(C(=O)NCc2ccccc2)c2ccccn2)cc1 (stereo not given)	-37	62*	-10	-5	-1	-6%
CCN1CCN(/C=N/c2nc3c(s2)CCCC3)CC1	86*	57*	55*	80*	96*	-10%
COc1cc(/C=N/NC(=O)c2csc3c2CCCC3)cc(OC)c1O	-37	85*	4	6	-29	-7%
CO[C@@H]1CN(C)C(=O)c2ccc(NC(C)=O)cc2OC[C@@H](C)N(C(=O)c2ccccn2)C[C@H]1C	/	16	/	-5	/	/
CN1C(=O)c2cc(NC(=O)c3ccc(C(F)(F)F)cc3)ccc2OC[C@@H]2O[C@@H](CC(=O)NC3Cc4ccccc4C3)CC[C@H]21	/	54*	/	4	/	0%
COC(=O)C[C@@H]1CC[C@@H]2[C@@H](COc3ccc(NC(=O)Nc4cccc(Cl)c4)cc3C(=O)N2C)O1	/	77*	/	11	/	14%
COc1cccc(CNc2ccc(C)c(Cl)c2)c1	-32	-40	0	-27	-10	/
C[C@H]1CN([C@@H](C)CO)S(=O)(=O)c2ccc(C#CC3CC3)cc2O[C@@H]1CN(C)Cc1ccccc1F	/	24	/	22	/	/
C[C@@H]1CN([C@@H](C)CO)S(=O)(=O)c2ccc(/C=C/c3ccccc3)cc2O[C@@H]1CN(C)C(=O)c1ccccc1	/	10	/	8	/	/
CCc1cnc(N2[C@H](C#N)[C@H](c3ccc(C#Cc4ccccc4F)cc3)[C@H]2CO)s1	/	53*	/	19	/	-6%
Nc1nc(Cl)cc(NCCc2ccc(O)cc2)n1	2	-8	25	-29	-1	/
O=C(Cc1ccccn1)N1[C@H](CO)[C@H]2c3ccccc3NC[C@H]21	/	-4	/	2	/	/
COc1cc(SC)ccc1C(=O)Nc1ccccc1	-72	/	-36	/	16	/
C[C@@H]1CN([C@H](C)CO)S(=O)(=O)c2ccc(-c3ccc(F)cc3)cc2O[C@H]1CN(C)C(=O)C1CCC1	/	-2	/	17	/	/
Cc1nc(N)nc(N)c1/C=C/C(C)(C)c1ccc(Cl)cc1	36	59*	46*	38	36	-6%
SMILES	TROY NFkB inh	EWS-Fli inh	LMP1 NFkB inh	LGR2 antag	TWEAK-Fn14 inh	DNA binder FP
O=C1C(Cl)=C(N2CCCCC2)C(=O)C(Cl)=C1c1cnc(N2CCCCC2)s1	34	/	18	/	51*	/
CC(C)NC(=O)NC(=O)COC(=O)CCCSc1nc2ccccc2s1	8	-1	-38	12	-3	/
COc1ccc(OC)c(-c2cc(C(F)(F)F)c3c(n2)sc2c(O)cc(=O)[nH]c23)c1	10	89*	8	5	-16	-9%
Cc1ccc(C)c(NC(=O)c2cc3ccccc3o2)c1	-50	-84	-34	-51	-11	/
CCOc1ccc(NC(=O)C(=O)N/N=C\c2ccc(CNS(=O)(=O)c3ccccc3)o2)cc1	-4	86*	-29	18	-96	9%
Cc1cccc(N2CCN(C3C(=O)Nc4ccccc4-n4nnnc43)CC2)c1C (stereo not given)	/	54*	/	-20	/	5%
O=C(CCc1ccccc1)NC(NC(=S)Nc1cccc(Cl)c1)C(Cl)(Cl)Cl (stereo not given)	15	0	3	5	-7	/
